{"source": "PubChem BioAssay (Tox21)", "note": "Inconclusive results are not listed. Calls of active or inactive are those of the source. Calls come from the whole dose curve; as a rule, active = well fitted cell-killing curve with a large enough effect in the repeat runs; inconclusive = weak or mixed curves, or effect the other way; inactive = flat fitted curve, though single readings scatter. % is set by controls: 0 for no effect and ±100 for the full control effect.", "data": [{"assay": "qHTS assay to identify small molecule antagonists of the estrogen receptor alpha (ER-alpha) signaling pathway using the BG1 cell line in the presence of 0.1 nM 17-beta-estradiol - cell viability counter screen (AID 1259241); note: nearly all actives have a fitted effect of over 40% in size", "conditions": "VM7Luc4E2 (BG1) viability, CellTiter-Fluor protease, 22 h, 0.1 nM estradiol agonist added; series mostly up to 92.4 µM; activity change, negative = cytotoxicity: at the top concentration", "source_text": "National Center for Advancing Translational Sciences [NCATS]\nNIH Chemical Genomics Center [NCGC]\nU.S. Environmental Protection Agency [EPA]\nNational Institutes of Environmental Health Sciences [NIEHS]\nNational Toxicology Program [NTP]\nU.S. Food and Drug Administration [FDA]\nEstrogen receptor (ER), a member of the nuclear hormone receptor plays an important role in development, metabolic homeostasis and reproduction. Two subtypes of ER, ER-alpha and ER-beta, have similar expression patterns with some uniqueness in both types. Endocrine disrupting chemicals (EDCs) and their interactions with steroid hormone receptors like ER causes disruption of normal endocrine function. Therefore, it is important to understand the effect of environmental chemicals in ER signaling pathway. For identifying ER antagonists, VM7Luc4E2 cell line was used to screen against Tox21 compound libraries.\nVM7Luc4E2 cell line (provided by Denison MS, University of California) endogenously express full-length ER-alpha and is stably transfected with a plasmid containing four estrogen responsive elements (ERE) upstream of a luciferase reporter gene. The current screening for identification of ER-alpha inhibitors against Tox21 compound libraries used lower concentration (0.1 nM) of 17beta-Estradiol as a stimulator. The cytotoxicity of the Tox21 compound libraries against VM7Luc4E2 cell line was tested by measuring live-cell protease activity using CellTiter-Fluor assay in the same wells.\nTox21 Assay Protocol Summary:\nVM7Luc4E2 cells were cultured in phenol red free assay medium containing 10% charcoal stripped FBS for 5 days prior to the assay. The cells were dispensed at 4,000 cells/well in 4 uL of assay medium into white wall/solid-bottom 1536-well plates (Corning Life Sciences, Corning, NY) using a Multidrop Combi (ThermoFisher Scientific, Waltham, MA) dispenser. After the assay plates were incubated at 37C and 5% CO2 for 24 hr, 23 nL of compounds dissolved in DMSO, positive controls or DMSO only was transferred to the assay plates by a Pintool station (Kalypsys, San Diego, CA). The transfer of compounds was followed by the addition of 1 uL of 0.1 nM (final concentration) agonist (17beta-Estradiol)/assay medium using a Flying Reagent Dispenser (FRD, Aurora Discovery, San Diego, CA). The plates were incubated at 37C and 5% CO2 for 22 hr. For cytotoxicity assay, 1 uL of CellTiter-Fluor reagent (Promega Corporation, Madison, WI) was added to each well using the FRD and after 30 min incubation at 37C and 5% CO2, The fluorescence intensity was measured using ViewLux plate reader (PerkinElmer, Shelton, CT).", "values": [{"smiles": "[K+]", "activity change, negative = cytotoxicity": "1.55% (inactive)"}, {"smiles": "COc1ccc2cc1Oc1cc3c(cc1OC)CC[N+](C)(C)[C@H]3Cc1ccc(cc1)Oc1c(OC)c(OC)cc3c1[C@@H](C2)[N+](C)(C)CC3", "activity change, negative = cytotoxicity": "1.43% [at 42.5 µM] (inactive)"}, {"smiles": "Cc1ccc(-c2ccccc2C#N)cc1", "activity change, negative = cytotoxicity": "0.21% [at 42.5 µM] (inactive)"}, {"smiles": "CCC1C(=O)OCC1Cc1cncn1C", "note": "(stereo not given)", "activity change, negative = cytotoxicity": "1.63% [at 42.5 µM] (inactive)"}, {"smiles": "CC(C)(C)OC(=O)c1cccc(N)c1", "activity change, negative = cytotoxicity": "6.41% (inactive)"}, {"smiles": "CC(C)NNC(=O)c1ccncc1", "activity change, negative = cytotoxicity": "6.17% [at 42.5 µM] (inactive)"}, {"smiles": "O=S(=O)(O)c1cccc2ccccc12", "activity change, negative = cytotoxicity": "3.51% (inactive)"}, {"smiles": "O=C(O)c1cc(C(=O)O)cc(C(=O)O)c1", "activity change, negative = cytotoxicity": "0% (inactive)"}, {"smiles": "CC(=O)Oc1cccc(C)c1", "activity change, negative = cytotoxicity": "10.6% [at 42.5 µM] (inactive)"}, {"smiles": "CCCCCCCCCCCCCCCCCCO", "activity change, negative = cytotoxicity": "5.14% [at 42.5 µM] (inactive)"}, {"smiles": "C=CCCCCCCCCC(=O)OCC", "activity change, negative = cytotoxicity": "5.3% (inactive)"}, {"smiles": "C1CCC2(CCCCO2)OC1", "activity change, negative = cytotoxicity": "-0.562% (inactive)"}, {"smiles": "CCCCCCCCCCCCSC", "activity change, negative = cytotoxicity": "-5.29% (inactive)"}, {"smiles": "CCCCN1C=CN(C)C1", "activity change, negative = cytotoxicity": "0.391% [at 19 µM] (inactive)"}, {"smiles": "CN1CCC(=C2c3ccccc3CCc3cccnc32)CC1", "activity change, negative = cytotoxicity": "-15.9% [at 42.5 µM] (inactive)"}, {"smiles": "CC(C)C(=O)OC(=O)C(C)C", "activity change, negative = cytotoxicity": "10.8% (inactive)"}, {"smiles": "C=CCCC(=O)O", "activity change, negative = cytotoxicity": "-7.65% (inactive)"}, {"smiles": "CCN(CC#N)c1cccc(C)c1", "activity change, negative = cytotoxicity": "8.7% (inactive)"}, {"smiles": "CCCO[Si](OCCC)(OCCC)OCCC", "activity change, negative = cytotoxicity": "2.65% (inactive)"}, {"smiles": "OCCCCCO", "activity change, negative = cytotoxicity": "9.13% (inactive)"}, {"smiles": "FB(F)F", "activity change, negative = cytotoxicity": "3.15% (inactive)"}, {"smiles": "CN(C)[C@@H]1C(=O)C(C(=O)NCN2CCCC2)=C(O)[C@@]2(O)C(=O)C3=C(O)c4c(O)cccc4[C@@](C)(O)C3C[C@@H]12", "note": "(stereo not given in full)", "activity change, negative = cytotoxicity": "-8.23% [at 42.5 µM] (inactive)"}, {"smiles": "Cc1ccc(C(=O)Nc2ccc(S(=O)(=O)O)c3cc(S(=O)(=O)O)cc(S(=O)(=O)O)c23)cc1NC(=O)c1cccc(NC(=O)Nc2cccc(C(=O)Nc3cc(C(=O)Nc4ccc(S(=O)(=O)O)c5cc(S(=O)(=O)O)cc(S(=O)(=O)O)c45)ccc3C)c2)c1", "activity change, negative = cytotoxicity": "11.3% [at 42.5 µM] (inactive)"}, {"smiles": "C[C@H]1C[C@H]2[C@@H]3CCC4=CC(=O)C=C[C@]4(C)[C@H]3C(=O)C[C@]2(C)[C@@]1(O)C(=O)CO", "activity change, negative = cytotoxicity": "2.49% [at 42.5 µM] (inactive)"}, {"smiles": "C[N+](C)(CCOc1ccccc1)Cc1cccs1", "activity change, negative = cytotoxicity": "4.53% [at 42.5 µM] (inactive)"}, {"smiles": "COc1cc2c(cc1OC)-c1cc3ccc(OC)c(OC)c3c[n+]1CC2", "activity change, negative = cytotoxicity": "-18.8% (inactive)"}, {"smiles": "CCOC(=O)COC(=O)c1ccccc1C(=O)OCC", "activity change, negative = cytotoxicity": "-0.184% (inactive)"}, {"smiles": "C1CCC2=NCCCN2CC1", "activity change, negative = cytotoxicity": "-1.82% (inactive)"}, {"smiles": "COCCOC[C@H](CC1(C(=O)NC2CCC(C(=O)O)CC2)CCCC1)C(=O)Oc1ccc2c(c1)CCC2", "note": "(stereo not given in full)", "activity change, negative = cytotoxicity": "-16.6% (inactive)"}, {"smiles": "NS(=O)(=O)Cc1noc2ccccc12", "activity change, negative = cytotoxicity": "3.25% [at 42.5 µM] (inactive)"}, {"smiles": "CC(CC=O)CC(C)(C)C", "note": "(stereo not given)", "activity change, negative = cytotoxicity": "8.13% (inactive)"}, {"smiles": "C[C@@H]1C[C@H]2[C@@H]3C[C@H](F)C4=CC(=O)C(Cl)=C[C@]4(C)[C@@]3(F)[C@@H](O)C[C@]2(C)[C@@]1(O)C(=O)CO", "activity change, negative = cytotoxicity": "4.96% [at 42.5 µM] (inactive)"}, {"smiles": "Clc1cc(Cl)cc(Cl)c1", "activity change, negative = cytotoxicity": "-12.2% (inactive)"}, {"smiles": "C[N+]12CCC(CC1)C(OC(=O)C(O)(c1ccccc1)c1ccccc1)C2", "note": "(stereo not given)", "activity change, negative = cytotoxicity": "3.35% [at 42.5 µM] (inactive)"}, {"smiles": "c1ccc(Cc2ccccc2)cc1", "activity change, negative = cytotoxicity": "4.97% (inactive)"}, {"smiles": "CCOc1c(N2CCOCC2)cnn(C)c1=O", "activity change, negative = cytotoxicity": "-3.56% [at 42.5 µM] (inactive)"}, {"smiles": "CC1=CCC(O)(C(C)C)CC1", "note": "(stereo not given)", "activity change, negative = cytotoxicity": "0.773% (inactive)"}, {"smiles": "NC(N)=NCCN1CCCCCCC1", "activity change, negative = cytotoxicity": "-0.721% [at 0.349 µM] (inactive)"}, {"smiles": "CCCC(C)C(=O)OCC", "note": "(stereo not given)", "activity change, negative = cytotoxicity": "-16.5% (inactive)"}, {"smiles": "C[N+]1(CC2COC(c3ccccc3)(c3ccccc3)O2)CCCCC1", "note": "(stereo not given)", "activity change, negative = cytotoxicity": "0.56% [at 19 µM] (inactive)"}]}]}
